Records with an inconclusive call do not appear. Calls of active or inactive are those of the source. Unless noted, calls come from the whole dose curve; as a rule, active = well fitted curve in the direction sought with a large enough effect in the repeat runs; inconclusive = weak or mixed curves; inactive = no such curve, though single readings can be large; an effect the other way counts as inactive or inconclusive.
Experiments:
[1] = biological target: Estrogen receptor beta (Homo sapiens) (UniProt Q92731); test: qHTS assay to identify small molecule agonists of the estrogen receptor beta (ER-beta) signaling pathway (AID 1259377; active = well fitted activation curve with a large enough effect in the signal ratio in the repeat runs, not every such curve was filed as active; the % refers to the signal ratio)
Sequence of Estrogen receptor beta (Homo sapiens) (Q92731 whole entry, looked up): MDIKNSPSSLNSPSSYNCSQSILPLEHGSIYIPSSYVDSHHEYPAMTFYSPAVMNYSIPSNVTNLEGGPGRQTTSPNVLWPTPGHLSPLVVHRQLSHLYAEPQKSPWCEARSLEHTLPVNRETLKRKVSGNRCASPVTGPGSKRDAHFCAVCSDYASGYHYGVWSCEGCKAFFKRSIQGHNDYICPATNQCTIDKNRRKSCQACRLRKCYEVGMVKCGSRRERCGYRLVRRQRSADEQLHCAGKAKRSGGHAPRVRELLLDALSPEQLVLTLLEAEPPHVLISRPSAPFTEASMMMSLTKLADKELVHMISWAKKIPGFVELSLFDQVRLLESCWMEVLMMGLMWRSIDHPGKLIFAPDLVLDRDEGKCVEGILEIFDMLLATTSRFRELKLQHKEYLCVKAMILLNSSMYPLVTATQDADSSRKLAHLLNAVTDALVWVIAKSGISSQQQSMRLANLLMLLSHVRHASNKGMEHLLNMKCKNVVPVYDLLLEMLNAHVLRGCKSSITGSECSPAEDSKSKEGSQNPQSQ
How it was run: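 Ratiometric beta-lactamase FRET read-out came after 2 h substrate loading at room temperature. It followed 16 h compound treatment at 37C of GripTite HEK293T cells carrying a UAS-bla reporter, plated in 2% charcoal-stripped FBS medium.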

[2] = biological target: Estrogen receptor beta (Homo sapiens) (UniProt Q92731); test: qHTS assay to identify small molecule antagonists of the estrogen receptor beta (ER-beta) signaling pathway (AID 1259378; active = well fitted inhibition curve with a large enough effect in the signal ratio in the repeat runs, not every such curve was filed as active; the % refers to the signal ratio; note: potency is the fitted concentration of half-maximal effect)
How it was run: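 ER-beta-UAS-bla HEK293T (GripTite) cells in 2% charcoal-stripped FBS medium were preincubated 6 hr at 37C, dosed with compound, then stimulated with 1 nM E2 (final) for 16 hr; beta-lactamase reporter read by B/G FRET fluorescence after 2 hr substrate loading.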

[3] = qHTS assay to identify small molecule agonists of the androgen receptor (AR) signaling pathway in the presence of an antagonist - cell viability counter screen (AID 1259379); note: nearly all actives have a fitted effect of over 25% in size; note: potency is the fitted concentration of half-maximal effect;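 for activity change, negative = cytotoxicity: MDA-kb2 human breast cancer cells carrying an MMTV luciferase reporter; series mostly up to about 92 µM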
How it was run: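 Fluorescence from CellTiter-Fluor, added after 15 hr and read 1 hr later, gave cell viability. Cells were MDA-kb2 exposed to compounds (15 concentrations) in the presence of 3.0uM nilutamide at 37C, 0% CO2.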

[4] = qHTS assay to identify small molecule agonists of the estrogen receptor beta (ER-beta) signaling pathway - cell viability counter screen (AID 1259380); note: nearly all actives have a fitted effect of over 30% in size; note: potency is the fitted concentration of half-maximal effect
How it was run: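 Same-well viability counter screen. Cells: ER-beta-UAS-bla HEK293T, plated 6 hr before compound, in 2% charcoal-stripped FBS. Compound exposure 16 hr, 37C; viability by CellTiter-Glo luminescence after 30 min at room temperature.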

[5] = biological target: Androgen receptor (Homo sapiens) (UniProt P10275); test: qHTS assay to identify small molecule agonists of the androgen receptor (AR) signaling pathway in the presence of an antagonist (AID 1259381; calls by dose curve; note: nearly all actives have a fitted effect of over 15% in size)
Sequence of Androgen receptor (Homo sapiens) (P10275 whole entry, looked up): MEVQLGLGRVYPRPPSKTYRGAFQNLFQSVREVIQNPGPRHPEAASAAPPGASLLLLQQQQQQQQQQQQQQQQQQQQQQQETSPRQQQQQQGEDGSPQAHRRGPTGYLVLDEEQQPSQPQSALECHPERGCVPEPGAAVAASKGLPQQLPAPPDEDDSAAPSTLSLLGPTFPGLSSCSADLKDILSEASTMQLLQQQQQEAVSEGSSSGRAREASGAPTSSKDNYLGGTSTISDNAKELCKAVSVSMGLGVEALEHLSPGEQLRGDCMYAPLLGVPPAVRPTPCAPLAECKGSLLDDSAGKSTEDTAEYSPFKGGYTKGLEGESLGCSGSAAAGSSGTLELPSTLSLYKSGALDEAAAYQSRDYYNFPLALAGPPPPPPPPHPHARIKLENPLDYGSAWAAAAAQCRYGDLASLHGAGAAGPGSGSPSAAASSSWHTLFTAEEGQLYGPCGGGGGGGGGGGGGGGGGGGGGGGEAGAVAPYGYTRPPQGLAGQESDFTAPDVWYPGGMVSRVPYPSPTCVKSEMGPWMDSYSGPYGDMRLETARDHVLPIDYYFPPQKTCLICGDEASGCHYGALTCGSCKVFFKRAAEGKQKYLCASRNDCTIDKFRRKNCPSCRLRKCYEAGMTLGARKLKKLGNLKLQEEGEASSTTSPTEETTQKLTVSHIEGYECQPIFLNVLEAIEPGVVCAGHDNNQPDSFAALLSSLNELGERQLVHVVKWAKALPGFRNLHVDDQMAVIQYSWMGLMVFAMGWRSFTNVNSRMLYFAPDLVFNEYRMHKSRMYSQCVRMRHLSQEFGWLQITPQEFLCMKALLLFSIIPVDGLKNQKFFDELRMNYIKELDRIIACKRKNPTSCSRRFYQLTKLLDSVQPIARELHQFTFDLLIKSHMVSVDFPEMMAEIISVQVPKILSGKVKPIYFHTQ
How it was run: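 Cells are MDA-kb2 (human breast carcinoma, MMTV-luc, AR/GR responsive). Nilutamide is present at 3.0uM final throughout; compounds are added at 15 concentrations and incubated 16hr at 37C before ONE-Glo luminescence detection.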

[6] = qHTS assay to identify small molecule agonists or antagonists of the thyroid stimulating hormone receptor (TSHR) signaling pathway - wild type cell line counter screen (AID 1259384; calls by dose curve)
How it was run: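 Wild-type HEK293 cells were plated 18 h at 37 C/5% CO2, pin-dosed with compound plus Ro20-1724 medium, held 30 min at room temperature, then given cAMP-d2 and anti-cAMP-cryptate; fluorescence was read after 1 h. Fifteen concentrations, triplicate.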

[7] = biological target: Thyrotropin receptor (Homo sapiens) (UniProt P16473); test: qHTS assay to identify small molecule antagonists of the thyroid stimulating hormone receptor (TSHR) signaling pathway (AID 1259385; calls by dose curve; note: nearly all actives have a fitted effect of over 20% in size)
Sequence of Thyrotropin receptor (Homo sapiens) (P16473 whole entry, looked up): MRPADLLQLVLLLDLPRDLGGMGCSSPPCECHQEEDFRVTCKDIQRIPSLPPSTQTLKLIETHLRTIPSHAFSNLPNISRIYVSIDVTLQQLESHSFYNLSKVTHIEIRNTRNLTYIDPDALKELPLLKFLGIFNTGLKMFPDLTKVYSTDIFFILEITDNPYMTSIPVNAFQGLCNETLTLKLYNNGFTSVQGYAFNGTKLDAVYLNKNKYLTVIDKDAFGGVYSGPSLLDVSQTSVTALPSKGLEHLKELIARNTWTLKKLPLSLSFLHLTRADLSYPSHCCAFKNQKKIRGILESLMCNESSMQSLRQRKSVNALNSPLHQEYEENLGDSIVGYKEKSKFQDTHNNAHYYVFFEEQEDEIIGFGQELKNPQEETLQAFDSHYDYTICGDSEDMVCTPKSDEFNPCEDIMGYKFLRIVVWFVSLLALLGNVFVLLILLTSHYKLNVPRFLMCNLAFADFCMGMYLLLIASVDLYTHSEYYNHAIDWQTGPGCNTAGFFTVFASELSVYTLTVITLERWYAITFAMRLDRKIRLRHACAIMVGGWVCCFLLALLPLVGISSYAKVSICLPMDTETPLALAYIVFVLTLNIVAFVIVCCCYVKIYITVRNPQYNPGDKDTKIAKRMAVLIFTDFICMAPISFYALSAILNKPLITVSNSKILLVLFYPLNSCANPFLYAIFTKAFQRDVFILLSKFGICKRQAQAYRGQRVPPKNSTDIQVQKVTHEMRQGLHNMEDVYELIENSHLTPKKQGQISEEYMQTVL
How it was run: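 TSHR-HEK293 cells were plated and held 18 h at 37C/5% CO2, then given compound plus Ro20-1724 and stimulated with TSH at 1.5 ng/mL final. After 30 min at room temperature, cAMP was detected with cAMP-d2/anti-cAMP-cryptate (1 h) by fluorescence.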

[8] = qHTS assay to identify small molecule agonists of the estrogen receptor alpha (ER-alpha) signaling pathway in the presence of an antagonist - cell viability counter screen (AID 1259386);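 note: cells exposed to compounds for 22 h at 37 °C before the viability read; nearly all actives have a fitted effect of over 30% in size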; note: potency is the fitted concentration of half-maximal effect; for activity change, negative = cytotoxicity: series mostly up to about 92 µM
How it was run: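 Cells are starved of estrogens for 5 days in charcoal-stripped serum, seeded for 24hr and co-treated with ICI-182,780 (10.0nM final) and test compounds. After 22hr at 37C, viability is read as CellTiter-Fluor fluorescence.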

[9] = biological target: Progesterone receptor (Homo sapiens) (UniProt P06401); test: qHTS assay to identify small molecule agonists of the progesterone receptor (PR) signaling pathway (AID 1346784; calls by dose curve; note: nearly all actives have a fitted effect of over 30% in size)
Sequence of Progesterone receptor (Homo sapiens) (P06401 whole entry, looked up): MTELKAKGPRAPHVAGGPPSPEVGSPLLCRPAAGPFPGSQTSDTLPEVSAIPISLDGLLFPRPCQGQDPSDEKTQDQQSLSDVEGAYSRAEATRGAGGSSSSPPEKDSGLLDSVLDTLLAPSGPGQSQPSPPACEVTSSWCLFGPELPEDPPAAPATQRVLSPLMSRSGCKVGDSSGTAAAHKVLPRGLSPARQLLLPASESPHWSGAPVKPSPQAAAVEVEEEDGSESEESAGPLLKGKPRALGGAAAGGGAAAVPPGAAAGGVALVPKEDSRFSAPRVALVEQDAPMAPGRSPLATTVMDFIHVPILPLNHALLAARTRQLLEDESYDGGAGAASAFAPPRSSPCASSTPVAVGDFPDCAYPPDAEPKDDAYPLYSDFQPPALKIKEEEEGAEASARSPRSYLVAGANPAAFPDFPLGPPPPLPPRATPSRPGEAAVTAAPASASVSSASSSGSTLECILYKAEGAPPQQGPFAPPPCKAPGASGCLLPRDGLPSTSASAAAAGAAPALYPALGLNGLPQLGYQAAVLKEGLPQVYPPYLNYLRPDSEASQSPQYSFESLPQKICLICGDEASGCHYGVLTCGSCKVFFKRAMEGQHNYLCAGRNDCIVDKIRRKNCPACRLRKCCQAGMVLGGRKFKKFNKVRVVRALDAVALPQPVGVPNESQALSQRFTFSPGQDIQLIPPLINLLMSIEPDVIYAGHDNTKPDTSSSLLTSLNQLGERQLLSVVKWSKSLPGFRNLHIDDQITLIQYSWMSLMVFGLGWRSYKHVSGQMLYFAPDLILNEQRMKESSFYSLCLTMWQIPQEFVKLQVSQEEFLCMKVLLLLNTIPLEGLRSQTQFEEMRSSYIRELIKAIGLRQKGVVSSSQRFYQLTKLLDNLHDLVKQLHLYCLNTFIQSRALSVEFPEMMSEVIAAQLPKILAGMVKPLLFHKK
How it was run: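 Agonist qHTS: compounds pinned onto 3,000 PR-UAS-bla HEK 293T cells per well in charcoal-stripped serum medium, 16hr at 37C, then beta-lactamase activity measured by LiveBLAzer FRET fluorescence after 2 hours at room temperature.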

[10] = biological target: Progesterone receptor (Homo sapiens) (UniProt P06401); test: qHTS assay to identify small molecule antagonists of the progesterone receptor (PR) signaling pathway (AID 1346795; active = well fitted inhibition curve with a large enough effect in the signal ratio in the repeat runs, not every such curve was filed as active; the % refers to the signal ratio; note: potency is the fitted concentration of half-maximal effect)
How it was run: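 Antagonist mode with agonist R5020 at 1 nM final and 16 hr incubation at 37C. Reporter was beta-lactamase driven by UAS in HEK293T (PR-UAS-bla), 2% charcoal-stripped serum; signal from LiveBLAzer FRET substrate, 2 hr at room temperature.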

[11] = qHTS assay to identify small molecule antagonists of the TGF-beta/Smad signaling pathway - cell viability counter screen (AID 1346824); note: nearly all actives have a fitted effect of over 50% in size
How it was run: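 SBE-bla HEK 293T cells were plated overnight at 37 C, then given compounds in DMSO plus TGF-beta1 (added as 0.25 ng/mL solution) for 5 hr. After the bla read, CellTiter-Glo was added to the same wells and luminescence read after 30 min at room temperature.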

[12] = qHTS assay to identify small molecule agonists of the TGF-beta/Smad signaling pathway - cell viability counter screen (AID 1346829); note: top concentration of the series differs between compounds; nearly all actives have a fitted effect of over 45% in size
How it was run: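 Luminescence from CellTiter-Glo, read after a 30 min room-temperature incubation, gives cell viability of SBE-bla HEK 293T cells treated 5 hr with compounds at 37 C.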

[13] = qHTS assay to identify small molecule agonists of the TGF-beta/Smad signaling pathway (AID 1346859; active = well fitted activation curve with a large enough effect in the signal ratio in the repeat runs, not every such curve was filed as active; the % refers to the signal ratio; note: series mostly up to about 77 µM)
How it was run: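 Fluorescence (ex 405 nm; em 460 and 530 nm) was read 2 h after LiveBLAzer FRET substrate at RT. The preceding compound treatment of overnight-plated SBE-bla HEK293T cells lasted 5 h at 37 C.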

[14] = biological target: Thyrotropin-releasing hormone receptor (Homo sapiens) (UniProt P34981); test: qHTS assay to identify small molecule antagonists of the thyrotropin-releasing hormone receptor (TRHR) signaling pathway (AID 1346877; active = well fitted inhibition curve with a large enough effect in the repeat runs, not every such curve was filed as active; note: series mostly up to about 51 µM)
Sequence of Thyrotropin-releasing hormone receptor (Homo sapiens) (P34981 whole entry, looked up): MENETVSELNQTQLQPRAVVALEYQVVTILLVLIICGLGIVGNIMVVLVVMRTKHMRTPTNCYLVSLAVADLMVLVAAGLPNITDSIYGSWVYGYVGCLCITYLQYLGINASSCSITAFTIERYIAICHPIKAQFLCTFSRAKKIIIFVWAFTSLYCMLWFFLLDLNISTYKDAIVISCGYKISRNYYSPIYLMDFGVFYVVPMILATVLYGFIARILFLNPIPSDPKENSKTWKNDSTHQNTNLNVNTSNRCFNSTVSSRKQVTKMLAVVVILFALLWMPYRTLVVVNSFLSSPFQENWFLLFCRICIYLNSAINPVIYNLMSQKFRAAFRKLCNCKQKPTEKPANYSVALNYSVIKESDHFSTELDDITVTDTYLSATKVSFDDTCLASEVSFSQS
How it was run: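 Cells (TRHR-HEK293) are plated and kept 18 h at 37 °C/5% CO2. A calcium-sensitive dye is added for 2 h, compound follows for 5 min at room temperature, and TRH is then given at 1 nM final.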

[15] = biological target: Thyrotropin-releasing hormone receptor (Homo sapiens) (UniProt P34981); test: qHTS assay to identify small molecule agonists of the thyrotropin-releasing hormone receptor (TRHR) signaling pathway (AID 1346891; calls by dose curve; note: series mostly up to about 58 µM)
How it was run: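 Agonist-mode intracellular calcium readout: kinetic fluorescence over 3 min at 1 s intervals after compound addition to TRHR-HEK293 cells (18 h seeded, 2 h dye-loaded at 37 C). Fifteen concentrations, triplicates.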

[16] = qHTS assay to identify small molecule antagonists of the estrogen receptor beta (ER-beta) signaling pathway - cell viability counter screen (AID 1259382); note: series mostly up to about 92 µM; nearly all actives have a fitted effect of over 55% in size
How it was run: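 Following a 6 hr plating period, HEK293T cells carrying a UAS-driven beta-lactamase reporter under ER-beta control received compounds and 1nM E2 (final). After 16 hr at 37C and 2 hr substrate loading, CellTiter-Glo luminescence indicated viability.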

[17] = biological target: Estrogen receptor (Homo sapiens) (UniProt P03372); test: qHTS assay to identify small molecule agonists of the estrogen receptor alpha (ER-alpha) signaling pathway in the presence of an antagonist (AID 1259383; calls by dose curve; note: top concentration of the series differs between compounds; nearly all actives have a fitted effect of over 15% in size)
Sequence of Estrogen receptor (Homo sapiens) (P03372 whole entry, looked up): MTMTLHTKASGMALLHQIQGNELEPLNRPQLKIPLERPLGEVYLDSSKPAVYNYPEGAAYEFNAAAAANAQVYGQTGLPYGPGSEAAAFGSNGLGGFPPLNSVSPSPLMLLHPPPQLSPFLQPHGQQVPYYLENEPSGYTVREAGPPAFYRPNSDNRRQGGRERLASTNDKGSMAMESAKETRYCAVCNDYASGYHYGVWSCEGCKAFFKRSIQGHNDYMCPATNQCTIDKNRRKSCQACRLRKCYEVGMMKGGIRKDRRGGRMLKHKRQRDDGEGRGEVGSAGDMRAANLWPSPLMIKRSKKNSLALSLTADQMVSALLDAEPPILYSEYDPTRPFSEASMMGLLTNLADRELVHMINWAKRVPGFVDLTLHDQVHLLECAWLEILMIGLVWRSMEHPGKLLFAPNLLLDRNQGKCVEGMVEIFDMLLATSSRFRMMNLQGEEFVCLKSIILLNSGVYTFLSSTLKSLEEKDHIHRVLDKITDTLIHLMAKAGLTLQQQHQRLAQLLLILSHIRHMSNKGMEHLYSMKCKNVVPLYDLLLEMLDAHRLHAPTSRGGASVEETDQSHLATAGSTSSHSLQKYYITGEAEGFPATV
How it was run: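 Cells are hormone-deprived for 5 days (charcoal-stripped FBS, no phenol red), plated for 24hr, spiked with 10.0nM ICI-182,780, then dosed at 15 concentrations. After 22hr at 37C, ONE-Glo luminescence reports ERE-luciferase activity.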

[18] = qHTS assay to identify small molecule antagonists of the progesterone receptor (PR) signaling pathway - cell viability counter screen (AID 1346798); note: series mostly up to about 92 µM; nearly all actives have a fitted effect of over 50% in size
How it was run: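 Cytotoxicity read as CellTiter-Glo luminescence (30 min, room temperature) in the same wells as the beta-lactamase readout. HEK293T PR-UAS-bla cells in charcoal-stripped 2% FBS received compound and R5020, then 16 h at 37C, 5% CO2.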

[19] = Human pregnane X receptor (PXR) small molecule agonists, qHTS cell viability counter screen (AID 1346977); note: nearly all actives have a fitted effect of over 50% in size
How it was run: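 Same-well viability read: CellTiter-Fluor added after 23 hr compound exposure, fluorescence measured 1 hr later. Cells were PXR-Luc HepG2 seeded at 2,000/well in 5% charcoal-stripped FBS medium, rested 5 hr before dosing at 37 C.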

[20] = qHTS assay to identify small molecule agonists of the progesterone receptor (PR) signaling pathway - cell viability counter screen (AID 1346799; calls by dose curve; note: nearly all actives have a fitted effect of over 45% in size)
How it was run: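 Cytotoxicity measured by CellTiter-Glo luminescence (30 min, RT) in the same wells as the PR beta-lactamase agonist read. Those HEK293T cells had 16 h compound treatment at 37 C in 2% charcoal-stripped FBS medium.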
% is set by controls: 0 for no effect and ±100 for the full control effect.

Cc1ccc(-n2[nH]c(C)c(N=Nc3cccc(-c4cccc(C(=O)O)c4)c3O)c2=O)cc1C
inactive: Potency [1] | Potency [5] | outcome [6] | Potency [7] | outcome [9] | Potency [11] | Potency [12] | Potency [13] | Potency [14] | Potency [15]
active: Potency [2] 8.41 µM | Potency [3] 29.8 µM | Potency [4] 26.6 µM | Potency [8] 29.8 µM | Potency [10] 18.8 µM

C=CC/C=C/C/C=C/C/C=C/C
inactive: Potency [1] | Potency [2] | Potency [3] | Potency [4] | Potency [5] | Potency [16] | Potency [17] | outcome [6] | Potency [7] | Potency [8] | Potency [10] | Potency [18] | Potency [11] | Potency [12] | Potency [13] | Potency [14] | Potency [15] | Potency [19]

CC1CNCC(C)O1 (stereo unspecified)
inactive: Potency [1] | Potency [2] | Potency [3] | Potency [4] | Potency [5] | Potency [16] | Potency [17] | outcome [6] | Potency [7] | Potency [8] | outcome [9] | Potency [10] | Potency [18] | Potency [20] | Potency [11] | Potency [12] | Potency [13] | Potency [19]

CC(C)(C)c1cc(CCC(=O)NCCCCCCNC(=O)CCc2cc(C(C)(C)C)c(O)c(C(C)(C)C)c2)cc(C(C)(C)C)c1O
inactive: Potency [1] | Potency [2] | Potency [3] | Potency [4] | Potency [5] | Potency [16] | Potency [17] | outcome [6] | Potency [7] | Potency [8] | outcome [9] | Potency [10] | Potency [20] | Potency [11] | Potency [13] | Potency [14] | Potency [15] | Potency [19]

CC(C)=CCCC(C)O (stereo unspecified)
inactive: Potency [1] | Potency [2] | Potency [3] | Potency [4] | Potency [5] | Potency [16] | Potency [17] | outcome [6] | Potency [7] | Potency [8] | Potency [10] | Potency [18] | Potency [11] | Potency [12] | Potency [13] | Potency [19]

CC1(C)C(=O)N(CO)C(=O)N1CO
inactive: Potency [1] | Potency [2] | Potency [3] | Potency [4] | Potency [16] | Potency [17] | outcome [6] | Potency [7] | Potency [8] | outcome [9] | Potency [10] | Potency [18] | Potency [20] | Potency [11] | Potency [12] | Potency [13] | Potency [14] | Potency [15] | Potency [19]

N[C@@H](CSSC[C@H](N)C(=O)O)C(=O)O
inactive: activation [1] 5.41% [at 0.348 µM] | activity, negative = inhibition [2] 28.3% [at 0.349 µM] | activity change, negative = cytotoxicity [3] 0.823% [at 0.35 µM] | activity change, negative = cytotoxicity [4] 3.32% [at 0.349 µM] | activation [5] -0.591% [at 0.349 µM] | activity change, negative = cytotoxicity [16] -5.72% [at 0.349 µM] | cAMP activity change [6] -6.57% [at 0.349 µM] | activity change, negative = inhibition [7] 0.59% [at 0.349 µM] | activity change, negative = cytotoxicity [8] 7.62% [at 0.349 µM] | activation [9] -4.21% [at 0.349 µM] | viability change, negative = cytotoxic [11] -1.61% [at 0.29 µM] | activity change, negative = cytotoxicity [12] 1.93% [at 0.29 µM] | activation [13] 1.61% [at 0.29 µM] | activity change, negative = cytotoxicity [19] -23% [at 0.349 µM]

CC1=CCC(=O)O1
inactive: Potency [1] | Potency [2] | Potency [3] | Potency [4] | Potency [16] | Potency [17] | outcome [6] | Potency [7] | Potency [8] | outcome [9] | Potency [10] | Potency [18] | Potency [20] | Potency [11] | Potency [12] | Potency [13]

COc1ccc(-n2nc(CCC(=O)N(C)O)cc2-c2ccc(Cl)cc2)cc1
active: Potency [2] 7.5 µM | Potency [4] 7.5 µM
inactive: Potency [1] | Potency [3] | Potency [5] | Potency [17] | outcome [6] | Potency [7] | Potency [8] | Potency [11] | Potency [12] | Potency [13] | Potency [14] | Potency [15]

CCOC(=O)COc1ccc(C)cc1
inactive: Potency [1] | Potency [2] | Potency [3] | Potency [4] | Potency [16] | Potency [17] | outcome [6] | Potency [7] | Potency [8] | outcome [9] | Potency [10] | Potency [18] | Potency [20] | Potency [11] | Potency [12] | Potency [13] | Potency [14] | Potency [15] | Potency [19]

Clc1cc(Cl)c(-c2c(Cl)c(Cl)cc(Cl)c2Cl)cc1Cl
inactive: Potency [1] | Potency [2] | Potency [3] | Potency [4] | Potency [5] | Potency [16] | outcome [6] | Potency [7] | Potency [8] | outcome [9] | Potency [10] | Potency [18] | Potency [11] | Potency [12] | Potency [13] | Potency [19]

C[Si](C)(C)Cl
inactive: Potency [1] | Potency [2] | Potency [3] | Potency [4] | Potency [5] | Potency [16] | Potency [17] | outcome [6] | Potency [7] | Potency [18] | Potency [20] | Potency [12] | Potency [13] | Potency [19]

CCc1c(Br)c(Br)c(Br)c(Br)c1Br
inactive: Potency [1] | Potency [2] | Potency [3] | Potency [4] | Potency [5] | Potency [16] | Potency [17] | Potency [8] | Potency [10] | Potency [20] | Potency [11] | Potency [13] | Potency [14] | Potency [15]

Reference: PubChem BioAssay (Tox21)
